Where “and” joins values, the source holds several entries; their conditions need not be identical. Identical values can stand only once. About 2,000 (36%) of roughly 5,500 compounds were called active. Not shown: some 18% with an inconclusive outcome. Cut-off read from the data, not from the text of the source: active = normalized growth mostly below about 0.91 (no sharp cut-off); inconclusive = no clear call, values can overlap the other calls; inactive = mostly above about 0.92. The list shows a part of the results.
Experiment: chemical genetic growth profiling, strain panel (AID 1159580);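 note: tested at 20 µM; growth read once vehicle control cultures reached saturation at 30 °C; 1 = growth at the plate median or of vehicle wells; lower values mean less growth of the strain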
Conditions: S. cerevisiae deletion strains, growth OD

Measured: normalized growth

O=c1ccc2cc(O)c(O)cc2o1
inactive: locus YAL013W, strain DEP1, hits give low values 1.01 | locus YAL021C, strain ccr4, hits give low values 1.01 | locus YAL026C, strain drs2, hits give low values 0.992 | locus YAL030W, strain snc1, hits give low values 1.03 | locus YBL061C, strain skt5, hits give low values 1 | locus YBR009C, strain hhf1, hits give low values 1.03 | locus YBR021W, strain FUR4, hits give low values 0.974 | locus YBR023C, strain chs3, hits give low values 1 | locus YBR171W, strain sec66, hits give low values 1 | locus YBR229C, strain ROT2, hits give low values 1.01 | locus YBR231C, strain swc5, hits give low values 0.966 | locus YBR279W, strain paf1, hits give low values 1.01 | locus YCL011C, strain gbp2, hits give low values 1.03 | locus YCL016C, strain dcc1, hits give low values 1 | locus YCL029C, strain bik1, hits give low values 0.989 | locus YCL061C, strain MRC1, hits give low values 1 | locus YCL069W, strain vba3, hits give low values 0.999 | locus YCR088W, strain abp1, hits give low values 1.01 | locus YDL005C, strain med2, hits give low values 1.02 | locus YDL035C, strain GPR1, hits give low values 0.999 | locus YDL040C, strain nat1, hits give low values 1.02 | locus YDL074C, strain BRE1, hits give low values 1 | locus YDL101C, strain DUN1, hits give low values 1.01 | locus YDL185W, strain tfp1, hits give low values 0.987 | locus YDL192W, strain arf1, hits give low values 0.991 | locus YDR001C, strain nth1, hits give low values 0.994 | locus YDR069C, strain doa4, hits give low values 1.03 | locus YDR101C, strain arx1, hits give low values 0.98 | locus YDR137W, strain rgp1, hits give low values 0.913 | locus YDR159W, strain sac3, hits give low values 0.968 | locus YDR162C, strain NBP2, hits give low values 1.01 | locus YDR195W, strain ref2 1.01 | locus YDR297W, strain sur2, hits give low values 1.01 | locus YDR318W, strain mcm21, hits give low values 0.996 | locus YDR334W, strain swr1, hits give low values 1 | locus YDR335W, strain msn5, hits give low values 0.99 | locus YDR388W, hits give low values 0.996 | locus YDR392W, strain spt3, hits give low values 1.01 | locus YDR502C, strain sam2, hits give low values 0.997 | locus YEL003W, strain gim4, hits give low values 1.03 | locus YEL037C, strain rad23, hits give low values 1 | locus YEL061C, strain CIN8 (second series), hits give low values 0.997 | locus YEL061C, strain CIN8, hits give low values 1.01 | locus YER015W, strain faa2, hits give low values 0.993 | locus YER016W, strain bim1, hits give low values 0.975 | locus YER110C, hits give low values 0.991 | locus YER111C, strain swi4, hits give low values 0.99 | locus YER155C, strain BEM2 (second series), hits give low values 1.1 | locus YER155C, strain BEM2, hits give low values 1 | locus YER167W, strain BCK2, hits give low values 1.01 | locus YFR010W, strain ubp6, hits give low values 1 | locus YGL078C, strain dbp3, hits give low values 0.984 | locus YGL086W, strain mad1, hits give low values 0.987 | locus YGL167C, strain pmr1, hits give low values 0.998 | locus YGL173C, strain kem1, hits give low values 0.975 | locus YGL227W, strain vid30, hits give low values 0.999 | locus YGL240W, strain doc1, hits give low values 1.05 | locus YGL248W, strain PDE1, hits give low values 1.01 | locus YGL253W, strain hxk2, hits give low values 0.984 | locus YGR078C, strain PAC10, hits give low values 1.01 | locus YGR135W, strain pre9, hits give low values 0.987 | locus YGR252W, strain gcn5, hits give low values 0.942 | locus YHR013C, strain ard1, hits give low values 1.01 | locus YHR027C, strain rpn1, hits give low values 0.973 | locus YHR030C, strain SLT2, hits give low values 1.01 and 0.971 | locus YHR079C, strain IRE1 (second series), hits give low values 0.99 | locus YHR079C, strain IRE1, hits give low values 0.976 | locus YHR094C, strain hxt1, hits give low values 0.996 | locus YHR129C, strain ARP1, hits give low values 1.01 | locus YHR142W, strain chs7, hits give low values 0.979 | locus YHR200W, strain rpn10, hits give low values 0.99 | locus YIL066C, strain RNR3, hits give low values 1.01 | locus YIL073C, strain SPO22, hits give low values 0.976 | locus YIL125W, strain kgd1, hits give low values 0.984 | locus YIR030C, strain dcg1, hits give low values 0.996 | locus YJL092W, strain hpr5, hits give low values 1.01 | locus YJL095W, strain BCK1 (second series), hits give low values 1.02 | locus YJL095W, strain BCK1, hits give low values 1.02 and 0.993 | locus YJL115W, strain asf1, hits give low values 1.01 | locus YJL129C, strain trk1, hits give low values 0.973 | locus YJL134W, strain LCB3, hits give low values 1.02 | locus YJL154C, strain vps35, hits give low values 1.01 | locus YJL164C, strain tpk1, hits give low values 1.02 | locus YJL166W, strain qcr8, hits give low values 1.02 | locus YJL168C, strain set2, hits give low values 0.985 | locus YJL187C, strain SWE1 (second series), hits give low values 1.02 | locus YJR043C, strain POL32, hits give low values 1.02 | locus YJR066W, strain TOR1, hits give low values 0.978 | locus YKL009W, strain mrt4, hits give low values 1.01 | locus YKL068W, hits give low values 1 | locus YKL085W, strain MDH1 (second series), hits give low values 1 | locus YKL085W, strain MDH1, hits give low values 1 | locus YKL160W, strain elf1, hits give low values 0.961 | locus YKL190W, strain CNB1, hits give low values 1.01 | locus YKR001C, strain vps1, hits give low values 0.953 | locus YKR026C, strain gcn3, hits give low values 0.997 | locus YKR091W, strain srl3, hits give low values 1 | locus YLL001W, strain dnm1, hits give low values 1.02 | locus YLL026W, hits give low values 0.999 | locus YLL041C, strain sdh2, hits give low values 0.995 | locus YLR027C, strain aat2, hits give low values 1 | locus YLR039C, strain RIC1, hits give low values 1 | locus YLR058C, strain SHM2, hits give low values 1.02 | locus YLR102C, strain apc9, hits give low values 0.987 | locus YLR113W, strain HOG1, hits give low values 0.957 | locus YLR221C, strain rsa3, hits give low values 1.02 | locus YLR258W, strain gsy2, hits give low values 0.994 | locus YLR262C, strain YPT6 (second series), hits give low values 1.05 | locus YLR262C, strain YPT6, hits give low values 1.01 | locus YLR268W, strain sec22, hits give low values 0.972 | locus YLR320W, strain mms22, hits give low values 1.04 | locus YLR330W, strain CHS5, hits give low values 1.02 | locus YLR342W, strain FKS1 (second series), hits give low values 0.965 | locus YLR342W, strain FKS1, hits give low values 1.02 | locus YLR357W, strain rsc2, hits give low values 0.994 | locus YLR370C, strain arc18, hits give low values 1.01 | locus YLR371W, strain rom2, hits give low values 0.982 | locus YLR384C, strain iki3, hits give low values 1 | locus YLR418C, strain cdc73, hits give low values 0.953 | locus YML016C, strain PPZ1, hits give low values 1.02 | locus YML032C, strain rad52, hits give low values 1 | locus YML120C, strain ndi1, hits give low values 1.01 | locus YML124C, strain tub3, hits give low values 0.996 | locus YMR058W, strain fet3, hits give low values 0.97 | locus YMR078C, strain ctf18, hits give low values 0.989 | locus YMR125W, strain sto1, hits give low values 1.02 | locus YMR129W, hits give low values 1 | locus YMR205C, strain PFK2, hits give low values 1.02 | locus YMR223W, strain ubp8, hits give low values 0.985 | locus YMR231W, strain pep5, hits give low values 1 | locus YMR263W, strain SAP30, hits give low values 1 | locus YMR307W, strain GAS1, hits give low values 0.983 | locus YNL067W, strain RPL9B, hits give low values 0.989 | locus YNL071W, strain lat1, hits give low values 1.01 | locus YNL183C, strain NPR1, hits give low values 0.921 | locus YNL209W, strain ssb2, hits give low values 1 | locus YNL233W, strain BNI4, hits give low values 1.01 | locus YNL248C, strain rpa49, hits give low values 1.03 | locus YNL250W, strain rad50, hits give low values 1.01 | locus YNL271C, strain bni1, hits give low values 0.99 | locus YNL298W, strain CLA4, hits give low values 0.994 | locus YNL307C, strain MCK1, hits give low values 0.984 | locus YNL322C, strain KRE1 (second series), hits give low values 1 | locus YNL322C, strain KRE1, hits give low values 1.01 | locus YNR049C, strain mso1, hits give low values 1.01 | locus YNR052C, strain pop2, hits give low values 0.983 | locus YOL006C, strain TOP1, hits give low values 1.01 | locus YOL012C, strain htz1 0.571 | locus YOL147C, strain pex11, hits give low values 0.997 | locus YOR001W, strain rrp6, hits give low values 1.03 | locus YOR061W, strain CKA2, hits give low values 1.02 | locus YOR069W, strain VPS5, hits give low values 1.01 | locus YOR070C, strain gyp1, hits give low values 1 | locus YOR080W, strain dia2, hits give low values 1 | locus YOR083W, strain WHI5, hits give low values 0.942 | locus YOR106W, strain vam3, hits give low values 0.913 | locus YOR136W, strain idh2, hits give low values 0.993 | locus YOR144C, strain elg1, hits give low values 0.983 | locus YOR184W, strain ser1, hits give low values 0.992 | locus YOR231W, strain MKK1, hits give low values 0.98 | locus YOR265W, strain rbl2, hits give low values 0.989 | locus YOR270C, strain vph1, hits give low values 1.06 | locus YOR290C, strain snf2, hits give low values 1 | locus YOR316C, strain cot1, hits give low values 0.998 | locus YPL051W, strain arl3, hits give low values 1 | locus YPL055C, strain LGE1, hits give low values 0.99 | locus YPL078C, strain atp4, hits give low values 0.986 | locus YPL106C, strain sse1, hits give low values 0.983 | locus YPL240C, strain hsp82, hits give low values 1 | locus YPL256C, strain CLN2, hits give low values 1 | locus YPR119W, strain clb2, hits give low values 0.994 | locus YPR141C, strain kar3, hits give low values 0.993 | locus YPR163C, strain tif3, hits give low values 1 | locus YPR167C, strain met16, hits give low values 0.993 | strain wtn01, hits give low values 0.979

Source: PubChem BioAssay AID1159580 (chemical genetic matrix, 2015)
